Consider eight compounds from PubChem BioAssay (NCATS).

A number with no mark means an inactive call. Results filed as inconclusive are left out. Activity calls are given as the source filed them. Unless noted, calls come from the whole dose curve; as a rule, active = well fitted curve in either direction with a large enough effect (not every such curve was filed as active); inconclusive = small, poorly fitted or top-dose-only effect, or another doubt; inactive = flat fitted curve, though single readings scatter.

Test [1] addresses Lysosomal acid glucosylceramidase (Homo sapiens) (UniProt P04062). The experiment in a line: Glucocerebrosidase-p2 (AID 348; in the data active = potency below about 10 µM; note: potency is the fitted concentration of half-maximal effect). Particulars: purified GBA, blue fluorogenic substrate, 40 min. The method, boiled down: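 Normal human glucocerebrosidase (0.2 nM) with blue fluorogenic substrate (80 uM final) in citrate/phosphate pH 5.9 with 10mM sodium taurocholate, 0.01% tween-20; 40 min RT, NaOH/glycine stop; fluorescence Ex 365/Em 440; AC50 from a titration from 0.6 nM upwards.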

Test [2] can be described thus: AP1 Signaling Pathway (AID 357). Note: % is set by controls: 0 for no effect and ±100 for the full control effect. Particulars: ME-180 AP-1-bla reporter, EGF-induced, beta-lactamase ratio, 5 h; at 7.69 µM (top of the series) unless noted. The essentials:
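ME-180 cells with beta-lactamase reporter under AP-1 response element, stimulated with EC50 EGF; compounds tested in titration series, 5 h at 37 °C. CCF4 substrate added 2.5 h at room temperature; 460/530 nm emission ratio gave %activity and AC50.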

For test [3], the target named is Cytochrome P450 1A2 (Homo sapiens) (UniProt P05177). The experiment in a line: p450-cyp1a2 (AID 410; calls by dose curve; note: potency is the fitted concentration of half-maximal effect;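 for activity change, negative = inhibition: -100% = full effect of reference inhibitor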). Particulars: recombinant CYP1A2, luciferin-ME demethylation, luminescence; series mostly up to 57 µM. The method, boiled down: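 O-Demethylation of luciferin 6' methyl ether by human CYP1A2 is monitored as luciferase luminescence. Substrate sits at Km (100uM); enzyme is 20nM. Values are scaled to 57 uM furafylline as maximal inhibition.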

A short description of test [4]: NFAT Signaling Pathway (AID 444).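 Note: carbachol stimulus at about its EC50 of 1 µM final; % is set by controls: 0 for no effect and ±100 for the full control effect.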 Conditions: Jurkat NFAT-bla M1, carbachol, beta-lactamase ratio, 5 h; at 7.69 µM (top of the series) unless noted. The essentials: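 Jurkat cells carrying an NFAT-driven β-lactamase reporter and co-transfected muscarinic M1 receptor were treated with compound plus carbachol (1 uM final, an EC50 level) for 5 h at 37 °C. CCF4 loading followed for 1 h at RT; 460/530 nm ratio gave %activity.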

Test [5] can be described thus: Stat Signaling Pathway (AID 446).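 Note: ME-180 cervical cancer cells given 40 pM IL-6 alongside compound; SIE-controlled beta-lactamase reporter measured as 460/530 nm FRET emission ratio; % is set by controls: 0 for no effect and ±100 for the full control effect.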 Conditions: ME-180 SIE beta-lactamase reporter, IL-6 stimulated, 5 h; at 7.69 µM (top of the series) unless noted. The method, boiled down: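 Normalization used AC90 stimulation (300 pM IL-6) and AC90 inhibition (125 nM pan-JAK inhibitor at 40 pM IL-6). The underlying signal is SIE-driven beta-lactamase in ME-180 cells after 5 h IL-6 exposure with compound.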

For test [6], the target named is Glucocorticoid receptor (Homo sapiens) (UniProt P04150). Nature of the test: GR-EFC Redistribution (AID 451; calls by dose curve; note: potency is the fitted concentration of half-maximal effect). Conditions: CHO-K1 GR-EFC translocation, beta-gal luminescence, 2 h. The essentials: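 CHO-K1 cells stably expressing nuclear-localized β-gal enzyme acceptor and GR fused C-terminally to the enzyme donor fragment; ligand-driven nuclear translocation restores β-gal by complementation. Compounds titrated up to 46 uM final, 2 h at 37 °C; luminescence read.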

Test [7] addresses Mitogen-activated protein kinase 10 (Mus musculus) (UniProt Q61831). The experiment in a line: JNK3 AlphaScreen Assay (AID 530).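 Note: kinase came from lysate of stimulated human HepG2 cells; % is set by controls: 0 for no effect and ±100 for the full control effect.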 Conditions: JNK3 lysate, c-Jun phosphorylation; series mostly up to 57.1 µM. The essentials: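 Phosphorylation of biotinylated GST-cJun(1-79) at Ser73 is measured by AlphaScreen proximity luminescence. Enzyme is JNK3 in HepG2 lysates activated with interleukin-1beta and tumor necrosis factor alpha; ATP is 10 uM final.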

In test [8] the target is Cytochrome P450 2C9 (Homo sapiens) (UniProt P11712). Nature of the test: qHTS Assay for Inhibitors and Substrates of Cytochrome P450 2C9 (AID 883; active = well fitted curve in the direction sought with a large enough effect; an effect the other way counts as inactive or inconclusive; note: % is set by controls: 0 for no effect and ±100 for the full control effect; nearly all actives have a fitted effect of over 60% in size). Conditions: recombinant CYP2C9, luciferin-H luminescence, 60 min; series mostly up to 57.1 µM. The essentials: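 Human CYP2C9 (10nM) hydroxylated Luciferin-H (100uM, at its KM) to luciferin in 25mM KPO4. Compound was preincubated 10 min at 37C, then NADPH regeneration started a 60 min reaction at 37C. Luminescence was read after detection reagent, normalized to 57uM sulphaphenazole.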

The target in test [9] is Cytochrome P450 2D6 (Homo sapiens) (UniProt P10635). Nature of the test: qHTS Assay for Inhibitors and Substrates of Cytochrome P450 2D6 (AID 891; active = well fitted curve in the direction sought with a large enough effect; an effect the other way counts as inactive or inconclusive;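 note: luciferin methyl ether substrate demethylated by CYP2D6 with NADPH regeneration; % is set by controls: 0 for no effect and ±100 for the full control effect; nearly all actives have a fitted effect of over 60% in size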). Particulars: recombinant CYP2D6, luciferin-ME EGE luminescence; series mostly up to 57.1 µM. The essentials: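 Luminescent read-out of luciferin formed by 5 nM human CYP2D6 demethylating 30 uM Luciferin-ME EGE (Km level) over 60 min at room temperature after NADPH regeneration addition. Data normalized to full inhibition by 1.43 uM quinidine.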

The target of test [10] is Cytochrome P450 2C19 (Homo sapiens) (UniProt P33261). Nature of the test: qHTS Assay for Inhibitors and Substrates of Cytochrome P450 2C19 (AID 899; active = well fitted curve in the direction sought with a large enough effect; an effect the other way counts as inactive or inconclusive; note: nearly all actives have a fitted effect of over 60% in size; note: potency is the fitted concentration of half-maximal effect). Particulars: recombinant CYP2C19, luciferin-H EGE luminescence; series mostly up to 57.1 µM. The method, boiled down:
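Human CYP2C19 (5nM) with Luciferin-H EGE at 10uM (its KM) in 50mM KPO4 was preincubated with compound for 10 min at 37C. NADPH regeneration started a 60 min 37C reaction. Luciferin was read by luminescence, normalized to 57uM ketoconazole.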
(qHTS replaces the single test concentration by a dilution series.)

Test [11] can be described thus: Primary qHTS for small molecule stabilizers of the endoplasmic reticulum resident proteome: Secreted ER Calcium Modulated Protein (SERCaMP) assay (AID 1508630; active = well fitted curve in the direction sought with a large enough effect; an effect the other way counts as inactive or inconclusive; note: % is set by controls: 0 for no effect and ±100 for the full control effect). Particulars: SH-SY5Y GLuc-SERCaMP (Gaussia luciferase released on ER calcium loss) secretion, thapsigargin, luminescence; series mostly up to 38.4 µM. The method, boiled down:
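The SH-SY5Y reporter protocol was run at 3 concentrations up to 38.3 uM (primary) or 11 concentrations (follow-up): 16 h compound, 100 nM thapsigargin for 4 h, then extracellular luciferase luminescence.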

Test [12] has as its target Glucocorticoid receptor (Homo sapiens) (UniProt P04150). The experiment in a line: GR-GFP Redistribution (AID 450;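 active = compounds whose dose series gives a full or clear partial fitted curve of increased nuclear translocation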; note: potency is the fitted concentration of half-maximal effect). Conditions: U2OS GR-GFP nuclear translocation, laser cytometry, 2 h.
For test [13], the target named is 3',5'-cyclic-AMP phosphodiesterase 4B (Homo sapiens) (UniProt Q07343). The experiment in a line: qHTS Assay for Inhibitors of PDE-IV (AID 607; active = well fitted activation curve with a large enough effect in the main read-out, with a control signal flat, not every such curve was filed as active; note: % of control where 0% means no effect). Particulars: HEK293 ACTOne CNG channel cells, membrane potential fluorescence; series mostly up to 22.9 µM. The method, boiled down:
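HEK293 ACTOne cells with CNG channel (1000/well), endogenous PDE4; membrane potential dye, compounds up to 22.9 uM final. Fluorescence Ex 535/Em 590; RO 20-1724 (100 uM final) as reference.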

Test [14] addresses Cytochrome P450 3A4 (Homo sapiens) (UniProt P08684). The experiment in a line: qHTS Assay for Inhibitors and Substrates of Cytochrome P450 3A4 (AID 884; active = well fitted curve in the direction sought with a large enough effect; an effect the other way counts as inactive or inconclusive; note: nearly all actives have a fitted effect of over 50% in size; note: potency is the fitted concentration of half-maximal effect). Particulars: recombinant CYP3A4, Luciferin-PPXE luminescence; series mostly up to 57.1 µM. The method, boiled down:
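Luminescent readout of luciferin produced by CYP3A4 (20 nM) dealkylation of Luciferin-PPXE, 25 uM (its KM). NADPH-driven reaction ran 60 min at RT after 10 min compound preincubation; data scaled to 57 uM ketoconazole as 100% inhibition.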

The target is the same in test [15]. The experiment in a line: qHTS Assay for Activators of Cytochrome P450 3A4 (AID 885; active = well fitted curve in the direction sought with a large enough effect; an effect the other way counts as inactive or inconclusive; note: nearly all actives have a fitted effect of over 65% in size; note: potency is the fitted concentration of half-maximal effect). Conditions: recombinant CYP3A4, Luciferin-PPXE luminescence, 60 min; series mostly up to 57.1 µM. The essentials:
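Human CYP3A4 dealkylates Luciferin-PPXE to luciferin, which luciferase detection converts to light. Substrate was at its KM (25uM), buffer 200mM KPO4, reaction 60 min at RT.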

Test [16] in a line: Confirmation and Secondary Assay for Modulators of Hemoglobin Beta Chain Splicing at IVS2 705 locus (AID 930; active = well fitted curve in the direction sought with a large enough effect; an effect the other way counts as inactive or inconclusive; note: % of control where 0% means no effect). Conditions: HeLa EGFP-705 splicing reporter, GFP fluorescence, 48 h; series mostly up to 38.3 µM. The method, boiled down: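 Fluorescence gain (488 nm laser, 500-520 nm PMT) reflects restored correct splicing of a mutant IVS2-705 intron inside EGFP in stably transfected HeLa cells after 2-day compound treatment.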

Test [17] is described as follows: qHTS Assay for Identification of Small Molecule Agonists for Hypoxia Response Element Signaling Pathway (AID 914; active = well fitted activation curve with a large enough effect in the signal ratio, with a control signal flat, not every such curve was filed as active; the % refers to the signal ratio; note: % of control where 0% means no effect). Particulars: ME-180 (cervical carcinoma) HRE-bla reporter, beta-lactamase ratio, CoCl2, 17 h; activation: active compounds read high. The essentials: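 A beta-lactamase reporter under hypoxia response element control in ME-180 cells served as the system. Compound titrations plus EC50 CoCl2 ran 17 h at 37 degrees Celsius; AC50 values were fitted from %Activity.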

Sequence of Lysosomal acid glucosylceramidase (Homo sapiens) (P04062 whole entry, looked up): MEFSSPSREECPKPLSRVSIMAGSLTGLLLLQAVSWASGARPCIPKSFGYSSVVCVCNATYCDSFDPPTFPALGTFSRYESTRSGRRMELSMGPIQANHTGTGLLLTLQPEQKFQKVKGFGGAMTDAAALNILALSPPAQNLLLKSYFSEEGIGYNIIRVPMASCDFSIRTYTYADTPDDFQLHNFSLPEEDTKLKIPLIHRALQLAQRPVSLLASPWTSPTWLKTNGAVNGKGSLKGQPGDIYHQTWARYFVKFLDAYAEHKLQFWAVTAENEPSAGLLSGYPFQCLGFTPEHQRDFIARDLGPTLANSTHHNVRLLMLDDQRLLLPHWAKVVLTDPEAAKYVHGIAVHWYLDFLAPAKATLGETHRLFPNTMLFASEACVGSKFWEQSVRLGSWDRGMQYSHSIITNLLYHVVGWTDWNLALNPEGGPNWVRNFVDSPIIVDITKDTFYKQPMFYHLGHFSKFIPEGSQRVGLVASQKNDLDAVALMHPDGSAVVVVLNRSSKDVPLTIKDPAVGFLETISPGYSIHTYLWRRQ
Sequence of Cytochrome P450 1A2 (Homo sapiens) (P05177 whole entry, looked up): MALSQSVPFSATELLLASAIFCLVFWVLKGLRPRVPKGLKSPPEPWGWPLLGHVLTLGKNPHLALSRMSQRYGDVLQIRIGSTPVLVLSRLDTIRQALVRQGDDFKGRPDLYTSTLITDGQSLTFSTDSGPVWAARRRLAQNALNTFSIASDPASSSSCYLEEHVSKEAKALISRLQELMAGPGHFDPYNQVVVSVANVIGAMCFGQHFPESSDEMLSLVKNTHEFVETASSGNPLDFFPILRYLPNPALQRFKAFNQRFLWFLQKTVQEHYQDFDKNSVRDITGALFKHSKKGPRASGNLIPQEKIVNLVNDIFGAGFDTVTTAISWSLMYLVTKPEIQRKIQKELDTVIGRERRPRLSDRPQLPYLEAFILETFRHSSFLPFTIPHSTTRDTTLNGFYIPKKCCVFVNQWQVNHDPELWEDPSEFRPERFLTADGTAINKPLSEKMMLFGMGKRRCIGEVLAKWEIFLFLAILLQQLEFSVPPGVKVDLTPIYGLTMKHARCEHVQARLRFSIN
Sequence of Cytochrome P450 2C19 (Homo sapiens) (P33261 whole entry, looked up): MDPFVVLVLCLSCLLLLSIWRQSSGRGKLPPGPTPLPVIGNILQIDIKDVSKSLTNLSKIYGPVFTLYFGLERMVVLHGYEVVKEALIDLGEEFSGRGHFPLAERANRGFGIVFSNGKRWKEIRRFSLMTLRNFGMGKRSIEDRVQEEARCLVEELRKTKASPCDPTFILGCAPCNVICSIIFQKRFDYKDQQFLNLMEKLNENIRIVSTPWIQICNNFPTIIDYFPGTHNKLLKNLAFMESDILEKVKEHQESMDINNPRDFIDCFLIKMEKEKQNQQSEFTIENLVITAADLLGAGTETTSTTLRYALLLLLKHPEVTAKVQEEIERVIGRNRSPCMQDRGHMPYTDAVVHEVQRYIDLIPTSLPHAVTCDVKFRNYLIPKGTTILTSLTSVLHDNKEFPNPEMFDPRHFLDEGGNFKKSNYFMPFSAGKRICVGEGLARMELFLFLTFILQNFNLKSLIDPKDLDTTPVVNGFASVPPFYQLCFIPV
Sequence of Glucocorticoid receptor (Homo sapiens) (P04150 whole entry, looked up, the tested form may be a part): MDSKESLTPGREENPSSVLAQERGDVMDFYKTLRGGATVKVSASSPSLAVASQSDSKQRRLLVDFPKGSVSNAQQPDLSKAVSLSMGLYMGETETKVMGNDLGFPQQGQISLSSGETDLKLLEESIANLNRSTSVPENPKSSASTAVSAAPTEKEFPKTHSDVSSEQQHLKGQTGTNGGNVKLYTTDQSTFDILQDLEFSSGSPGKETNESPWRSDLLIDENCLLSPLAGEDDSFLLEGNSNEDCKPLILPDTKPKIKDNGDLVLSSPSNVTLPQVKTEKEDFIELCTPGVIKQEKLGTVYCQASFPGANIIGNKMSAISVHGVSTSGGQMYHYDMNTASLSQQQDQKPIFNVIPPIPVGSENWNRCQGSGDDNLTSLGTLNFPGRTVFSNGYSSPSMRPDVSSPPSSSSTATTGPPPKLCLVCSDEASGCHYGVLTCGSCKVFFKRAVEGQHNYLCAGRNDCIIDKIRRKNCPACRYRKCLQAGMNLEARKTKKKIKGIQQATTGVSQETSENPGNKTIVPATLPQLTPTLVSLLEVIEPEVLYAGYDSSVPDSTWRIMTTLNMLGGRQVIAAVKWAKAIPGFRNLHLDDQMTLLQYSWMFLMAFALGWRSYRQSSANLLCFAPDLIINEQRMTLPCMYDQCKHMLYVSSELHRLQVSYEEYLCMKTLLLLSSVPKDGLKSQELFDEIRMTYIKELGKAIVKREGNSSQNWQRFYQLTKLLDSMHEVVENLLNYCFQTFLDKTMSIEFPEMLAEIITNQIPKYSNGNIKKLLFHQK
Sequence of Cytochrome P450 3A4 (Homo sapiens) (P08684 whole entry, looked up): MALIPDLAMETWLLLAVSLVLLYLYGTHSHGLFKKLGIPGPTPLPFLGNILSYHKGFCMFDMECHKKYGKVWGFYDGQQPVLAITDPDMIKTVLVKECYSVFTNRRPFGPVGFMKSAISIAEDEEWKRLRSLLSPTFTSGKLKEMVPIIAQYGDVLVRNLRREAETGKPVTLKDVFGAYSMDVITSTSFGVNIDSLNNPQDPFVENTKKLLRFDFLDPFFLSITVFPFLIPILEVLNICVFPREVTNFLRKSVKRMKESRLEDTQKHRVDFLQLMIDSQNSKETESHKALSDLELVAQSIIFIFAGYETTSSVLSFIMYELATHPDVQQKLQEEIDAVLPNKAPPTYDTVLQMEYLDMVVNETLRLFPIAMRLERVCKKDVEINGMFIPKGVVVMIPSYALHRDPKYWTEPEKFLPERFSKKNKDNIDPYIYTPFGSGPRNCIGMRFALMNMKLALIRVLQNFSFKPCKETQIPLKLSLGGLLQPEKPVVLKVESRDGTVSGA
Sequence of 3',5'-cyclic-AMP phosphodiesterase 4B (Homo sapiens) (Q07343 whole entry, looked up): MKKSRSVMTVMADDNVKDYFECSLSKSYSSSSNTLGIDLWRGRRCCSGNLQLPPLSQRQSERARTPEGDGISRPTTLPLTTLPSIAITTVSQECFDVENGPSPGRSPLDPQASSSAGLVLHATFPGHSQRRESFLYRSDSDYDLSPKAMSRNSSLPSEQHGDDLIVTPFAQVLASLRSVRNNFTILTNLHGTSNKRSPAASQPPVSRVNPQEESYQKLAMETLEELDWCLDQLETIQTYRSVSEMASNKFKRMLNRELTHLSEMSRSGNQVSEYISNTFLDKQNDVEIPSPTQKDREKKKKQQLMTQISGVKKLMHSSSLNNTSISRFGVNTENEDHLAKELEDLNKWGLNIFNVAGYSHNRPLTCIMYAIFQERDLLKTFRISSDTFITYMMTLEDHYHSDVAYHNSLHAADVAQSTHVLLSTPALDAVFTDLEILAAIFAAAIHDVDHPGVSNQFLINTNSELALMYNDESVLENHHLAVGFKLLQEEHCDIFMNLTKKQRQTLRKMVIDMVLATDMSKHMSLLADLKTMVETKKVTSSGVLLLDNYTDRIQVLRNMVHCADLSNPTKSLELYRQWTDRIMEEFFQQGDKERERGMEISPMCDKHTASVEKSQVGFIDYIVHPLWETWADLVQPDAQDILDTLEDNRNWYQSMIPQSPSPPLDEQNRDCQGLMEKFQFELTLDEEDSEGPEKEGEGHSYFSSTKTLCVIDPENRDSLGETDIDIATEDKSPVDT
Sequence of Cytochrome P450 2D6 (Homo sapiens) (P10635 whole entry, looked up): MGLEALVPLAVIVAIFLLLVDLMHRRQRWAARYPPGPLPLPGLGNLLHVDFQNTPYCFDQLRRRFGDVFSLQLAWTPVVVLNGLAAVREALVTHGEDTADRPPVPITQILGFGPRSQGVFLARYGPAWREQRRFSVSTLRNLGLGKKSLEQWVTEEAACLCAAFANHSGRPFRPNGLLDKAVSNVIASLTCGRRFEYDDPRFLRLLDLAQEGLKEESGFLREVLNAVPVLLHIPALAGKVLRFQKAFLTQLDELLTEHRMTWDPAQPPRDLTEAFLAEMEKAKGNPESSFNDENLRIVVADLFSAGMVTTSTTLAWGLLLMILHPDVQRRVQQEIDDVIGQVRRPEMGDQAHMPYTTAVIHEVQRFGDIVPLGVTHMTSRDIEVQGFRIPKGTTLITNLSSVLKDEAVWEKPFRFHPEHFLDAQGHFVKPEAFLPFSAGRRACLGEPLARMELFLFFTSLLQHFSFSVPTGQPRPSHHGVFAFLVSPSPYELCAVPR
Sequence of Cytochrome P450 2C9 (Homo sapiens) (P11712 whole entry, looked up): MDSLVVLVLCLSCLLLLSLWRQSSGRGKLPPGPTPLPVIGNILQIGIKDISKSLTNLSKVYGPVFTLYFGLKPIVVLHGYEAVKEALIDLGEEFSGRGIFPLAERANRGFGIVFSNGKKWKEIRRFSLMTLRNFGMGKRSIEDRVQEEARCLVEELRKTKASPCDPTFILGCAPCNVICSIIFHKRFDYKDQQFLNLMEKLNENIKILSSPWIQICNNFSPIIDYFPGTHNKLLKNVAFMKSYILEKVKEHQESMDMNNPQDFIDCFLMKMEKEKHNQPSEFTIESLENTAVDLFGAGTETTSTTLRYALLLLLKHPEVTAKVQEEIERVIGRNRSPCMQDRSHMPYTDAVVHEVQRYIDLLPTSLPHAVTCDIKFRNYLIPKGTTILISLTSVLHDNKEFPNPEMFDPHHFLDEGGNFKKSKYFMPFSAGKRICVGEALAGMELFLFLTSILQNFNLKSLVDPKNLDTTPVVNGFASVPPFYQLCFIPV

`O=C(c1cc(C(F)(F)F)cc(C(F)(F)F)c1)N1CCC2(CC1)CN(c1ncccn1)C2`: the Potency in [1] is greater than 11.4 µM; in test [6], greater than 46 µM. In addition, the activity change, negative = inhibition in [2] is -14.3%; in test [4], 31%. The Potency entry in test [3], in test [7], in [8], in [9] and in test [10] was “inactive” throughout. In test [5], the activity, negative = inhibition is 1.12%. The result in [11] was inactive.
As to `Cc1cccc(CNc2cc(-c3cccc(C#N)c3)ncn2)c1`, the Potency in [1] was greater than 11.4 µM; in test [3], 0.158 µM (active); in [12] it was greater than 46 µM; in test [6], greater than 46 µM; in test [14], 7.94 µM (active); in [10], 6.31 µM (active). For the same compound, the figures for the activity change, negative = inhibition in test [2] and in [4] were -11.1% and 7.94%, respectively. Moreover, the Potency result in [7], in test [13] and in [15] was “inactive” in each case. Also, the outcome in test [16] and in test [11] was inactive.
As to `CC(=O)N1CCC2(CCCN(c3cccc(-c4ccccc4)c3)C2)CC1`, the Potency in test [1] is greater than 11.4 µM; in test [3] it was 5.01 µM (active); in test [6] it was greater than 46 µM. Further, the activity change, negative = inhibition in test [2] is -12.3%; in test [4], -0.641%. Besides, in test [5], the activity, negative = inhibition is -8.45%. Further, the Potency result in test [7] and in [15] was “inactive” in each case. Further, the result in [11] was inactive.
For the compound `O=c1c(-c2cccc(F)c2)nc2cncnc2n1C1CC1`, the Potency in [1] is greater than 11.4 µM; in test [3] it was 1.58 µM (active); in [12] it was greater than 9.22 µM; in [6] it was greater than 46 µM. For the same compound, the activity change, negative = inhibition is -9.05% in test [2] and -1.62% in [4]. Besides, the Potency result in [7], in [13] and in test [15] was “inactive” in each case. The outcome in test [11] was inactive.
For the compound `CC(C)NC(=O)N1CC[C@@]2(CCCN(C(=O)c3cccc(F)c3)C2)C1`, the results for the Potency in [1] and in [6] were greater than 11.4 µM and greater than 46 µM, respectively. Also, the activity change, negative = inhibition was -5.48% in test [2] and 10.1% in [4]. The Potency entry in test [3], in test [7] and in test [13] was “inactive” throughout. Further, in test [11], the result was inactive.
Regarding `N#Cc1cccc(NC(=O)N2CCCC3(CCN(C(=O)c4cnccn4)CC3)C2)c1`, the values for the Potency in test [1], in [3] and in test [6] were greater than 11.4 µM, 20 µM (active) and greater than 46 µM, respectively. Also, the activity change, negative = inhibition in test [2] is -1.03%; in [4], -9.23%. Also, in test [5], the activity, negative = inhibition was 0.635%. Further, the Potency entry in test [7] and in [15] was “inactive” each time. Moreover, the activation in [17] was 0.071%. Also, the result in [11] was inactive.
In the case of `O=C(c1cnccn1)N1CCC2(CC1)CCN(c1ccccn1)CC2`, the Potency was greater than 11.4 µM in test [1], greater than 46 µM in [6] and 15.8 µM (active) in test [15]. Besides, the values for the activity change, negative = inhibition in test [2] and in test [4] were -11.4% and -4.5%, respectively. Further, the Potency result in test [3], in test [7] and in test [14] was “inactive” throughout. Besides, the activity, negative = inhibition in test [5] was 3.98%. For the same compound, in [11], the outcome was inactive.
As to `COc1ccc(C(=O)N2CCC[C@@]3(CCN(c4cccc(-c5ccccc5)c4)C3)C2)cc1`, the Potency in test [1] was greater than 11.4 µM; in test [3] it was 12.6 µM (active); in [6], greater than 46 µM; in test [14], 3.16 µM (active); in test [10], 7.94 µM (active). Moreover, the activity change, negative = inhibition in [2] was 8.11%; in test [4] it was -15.1%. In test [5], the activity, negative = inhibition was -9.84%. For the same compound, the Potency result in test [15] is “inactive”. In addition, in [11], the outcome was inactive.
